Results: PubChem BioAssay AID651871 (Sanford-Burnham Center for Chemical Genomics, 2012)

test system: HL-1; assay: protection of cardiomyocytes from stress damage, SAR follow-up, cell-based, panel, H9c2 and HL-1, ATP luminescence, set 2 (AID 651871); settings: H9c2/HL-1 cardiomyocytes, 2-deoxyglucose stress, with 2-deoxyglucose, run 8, at 79 µM (top of the series);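 further: cells exposed to stressor for 2 h before ATP readout; reference of the scale not given here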

SMILES | activity (protection/inhibition)
COc1ccc2nc(-c3cc(OC)c(OC)c(OC)c3)cc(C(=O)NCC(=O)Nc3ccc(C(C)=O)cc3)c2c1 | 97.2%
CCOC(=O)c1cccc(NC(=O)CNC(=O)c2cc(-c3cc(OC)c(OC)c(OC)c3)nc3ccccc23)c1 | 74.3%
COc1ccc2c(c1OC)C(=O)N1c3ccccc3C(=O)N(Cc3cccc(Cl)c3Cl)C21 (stereo not drawn) | -9.25%
